Compound activity as filed in PubChem BioAssay.
The sample as a whole holds a higher share of hits than the screen did.
Shiga inhibitor – blocks Shiga toxin action in Vero cells; Vero cells, Shiga toxin protein synthesis inhibition reporter; actives 9.2% (n = 290,000); inhibition, % at 38.7 µM; AID 2315; in the data active = inhibition mostly above about 28%, no sharp cut-off; inactive = mostly below about 43%; also: 0% is about no effect
FBPA Giardia inh – Giardia lamblia aldolase inhibition. A8B2U2. purified Giardia FBPA. Potency, µM (doses to about 59.6 µM), for inactives: top-dose activity, negative = inhibition, most hits filed as inhibitors. actives 0.71% (n = 290,000); also: potency is read from the fitted curve at half-maximal effect; % is scaled to controls: 0 for no effect and ±100 for the full control effect; nearly all actives have a fitted effect of over 55% in size
Target sequence (A8B2U2 whole entry, looked up): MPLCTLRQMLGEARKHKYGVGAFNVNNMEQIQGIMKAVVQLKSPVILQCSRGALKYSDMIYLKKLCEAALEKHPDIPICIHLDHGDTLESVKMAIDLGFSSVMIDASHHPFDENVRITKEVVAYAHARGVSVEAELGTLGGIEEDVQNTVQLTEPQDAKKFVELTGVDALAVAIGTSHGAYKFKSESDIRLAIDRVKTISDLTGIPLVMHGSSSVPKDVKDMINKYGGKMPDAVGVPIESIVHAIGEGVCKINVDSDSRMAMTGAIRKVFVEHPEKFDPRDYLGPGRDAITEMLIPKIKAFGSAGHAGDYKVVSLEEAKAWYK
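40 nM FBPA preincubated 10 min at RT with compound (up to 57.5 uM final), then substrate plus GAPDH/TPI/NAD/arsenate coupling and diaphorase/resazurin added. Fluorescence read after 20 min at RT, 525/598 nm.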
LmPK inh – LmPK (Leishmania mexicana) enzyme inhibition | AID 1721 | actives 0.37% (n = 290,000) | Potency, µM (highest dose often 57.5 µM), for inactives: at the highest dose activity change, negative = inhibition, actives largely listed as inhibitors | purified LmPK, Kinase-Glo ATP luminescence, 1 h; also: potency is read from the fitted curve at half-maximal effect; % is scaled to controls: 0 for no effect and ±100 for the full control effect
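ATP generated from ADP (0.1 mM) and PEP (0.5 mM) by 0.1 nM LmPK over 1 h at room temperature (pH 7.2 imidazole buffer) was detected by coupled luciferase luminescence. Values were normalized to uninhibited and no-enzyme wells.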
Sm TGR inh – S. mansoni TGR enzyme inhibition. Q962Y6. purified TGR, DTNB reduction, TNB absorbance 405 nm. Potency, µM (highest dose often 114 µM), without a hit: top-dose activity change, negative = inhibition, usual class: inhibitors. actives 3% (n = 360,000); also: potency is read from the fitted curve at half-maximal effect; % is scaled to controls: 0 for no effect and ±100 for the full control effect; nearly all actives have a fitted effect of over 60% in size
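TGR 20 nM + NADPH 100 uM (dispensed conc.), cpd preinc 15 min RT; start with NADPH (500 uM addition) then DTNB (15 mM addition). Kinetic TNB absorbance, 405 nm filter. Four-parameter Hill fit across titration.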
CHX counter – affects cycloheximide protein synthesis inhibition readout, counter-screen; cell reporter, cycloheximide protein synthesis inhibition counterscreen; AID 2314; actives 12% (n = 300,000); max response, %; in the data active = max response mostly above about 13%, no sharp cut-off; inactive = mostly below about 14%; also: read at 38.3 µM for the half of the compounds with a filed dose; 0% is about no effect
Tb PYK inh – inhibitors of Trypanosoma brucei pyruvate kinase. Potency, µM (highest dose often 76.8 µM), inactives show at the highest dose activity, negative = inhibition, actives largely listed as inhibitors. actives 0.12% (n = 410,000). Q57TT1. TbPYK enzyme, Kinase-Glo Plus ATP luminescence, 45 min; also: potency is read from the fitted curve at half-maximal effect; % is scaled to controls: 0 for no effect and ±100 for the full control effect; nearly all actives have a fitted effect of over 50% in size
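Readout: single end-point luminescence (Kinase-Glo Plus, 10 min). Reaction conditions were TbPYK/substrate plus 130 uM ADP, 45 min at RT, pH 7.2 TEA buffer. No-enzyme wells served as controls, and data were normalized before concentration-response fitting.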
* marks the source's active call; other numbers are inactive results; [ ] = another dose, or the depositor's remark. Unless noted, calls follow the shape of the dose curve; as a rule, active = well fitted curve in the direction sought with a large enough effect; inconclusive = small, poorly fitted or top-dose-only effect, or another doubt; inactive = no such curve, though single readings can be large; an effect the other way counts as inactive or inconclusive.

Results for COc1cc(/C=C/C(=O)OCC(=O)N2CC(=O)Nc3ccccc32)ccc1O ?
Shiga inhibitor: -0.7; FBPA Giardia inh: -2.9%; LmPK inh: -5.5%; Sm TGR inh: 44.7µM*; CHX counter: -4.3; Tb PYK inh: -1.7%

How did COC(=O)c1cc2oc3ccccc3c2n1CC(=O)Nc1cc(OC)cc(OC)c1 do in these assays?
Sm TGR inh: 9.6%; Tb PYK inh: 1.1%

Results for O=C(N/N=C/c1ccco1)c1ccccc1OCc1ccc(Br)cc1 ?
Shiga inhibitor: 117.9*; FBPA Giardia inh: 0.4%; LmPK inh: -4.9%; Sm TGR inh: -5.9%; CHX counter: 33.1*; Tb PYK inh: -2.3%

How did COc1cc(/C=C/C(=O)c2ccc3c(c2)OCCO3)cc(OC)c1OC do in these assays?
Shiga inhibitor: 4.3; FBPA Giardia inh: 3.6%; LmPK inh: -0.9%; Sm TGR inh: 1.3%; CHX counter: -1.0; Tb PYK inh: -0.5%

How did COc1ccc(-c2nc(-c3ccc(Br)o3)no2)cc1OC do in these assays?
Shiga inhibitor: 35.4*; FBPA Giardia inh: 0.3%; LmPK inh: -1.2%; Sm TGR inh: inconclusive; CHX counter: 19.0*; Tb PYK inh: 0.2%

How did CCOC(=O)c1c(S(=O)(=O)NCCCc2ccco2)c(C)n(C)c1C do in these assays?
Shiga inhibitor: -6.9; FBPA Giardia inh: 6.9%; LmPK inh: -4.2%; Sm TGR inh: 28.2µM*; CHX counter: -2.7; Tb PYK inh: -9.2%

Results for O=C(COC(=O)c1nc(Cl)c(Cl)c(Cl)c1Cl)c1ccc[nH]1 ?
Sm TGR inh: 20µM*; Tb PYK inh: -2.6%

What do the screens show for `O=C(Nc1nc2ccccc2s1)C1CCN(S(=O)(=O)c2cc([N+](=O)[O-])ccc2Cl)CC1`?
Shiga inhibitor: 49.7*; FBPA Giardia inh: -20.8%; LmPK inh: 6.8%; Sm TGR inh: inconclusive; CHX counter: 20.7*; Tb PYK inh: -17.2%

Results for CCOc1ccc(NC(=O)c2ccccc2SC)cc1 ?
Shiga inhibitor: 58.7*; FBPA Giardia inh: 16.4%; LmPK inh: -22.3%; Sm TGR inh: 8.3%; CHX counter: 50.4*; Tb PYK inh: 2.6%

What do the screens show for `Cc1ccccc1CSc1nnc(-c2ccncc2)o1`?
Shiga inhibitor: 39.1; FBPA Giardia inh: 6.1%; LmPK inh: -1.4%; Sm TGR inh: 5.2%; CHX counter: 13.1*; Tb PYK inh: -13.6%

Results for COc1ccccc1C/C(N)=N/OC(=O)COc1cc(C)cc(C)c1C ?
Shiga inhibitor: -4.0; FBPA Giardia inh: -1.8%; LmPK inh: -1.4%; Sm TGR inh: 20.0%; CHX counter: 2.0; Tb PYK inh: 2.2%

What do the screens show for `Cc1ccc(OCC(=O)OCC(=O)Nc2ccc3c(c2)OCO3)cc1C`?
Tb PYK inh: -12.6%

What do the screens show for `COc1cc(NC(=O)C(NC(=O)C2CCC(C)CC2)C(C)C)cc(OC)c1OC` (configuration not stated)?
Sm TGR inh: -0.2%; Tb PYK inh: 2.5%

Results for CS(=O)(=O)c1ccc(C(=O)OCC(=O)Nc2cccnc2Cl)cc1[N+](=O)[O-] ?
Tb PYK inh: 3.7%

How did Cc1nonc1C(=O)N/N=C/c1ccncc1 do in these assays?
Shiga inhibitor: 50.9*; FBPA Giardia inh: -1.3%; LmPK inh: 15.8µM*; CHX counter: 28.6*; Tb PYK inh: 3.7%

What do the screens show for `Cc1ccc(-c2nnc(-c3cc(C)on3)o2)cc1`?
Shiga inhibitor: 59.0*; FBPA Giardia inh: -4.2%; LmPK inh: -10.8%; Sm TGR inh: -0.9%; CHX counter: 38.9*; Tb PYK inh: -5.1%

What do the screens show for `Cc1cc2c(cc1S(=O)(=O)N(C)CC(=O)Nc1ccc(C#N)cc1)OCC(=O)N2`?
Sm TGR inh: 4.8%; Tb PYK inh: -0.8%

What do the screens show for `COc1ccc(CC(=O)c2ccc(OC)c(OC)c2C)cc1OC`?
Shiga inhibitor: 55.7*; FBPA Giardia inh: 14.0%; LmPK inh: -3.6%; Sm TGR inh: -0.1%; CHX counter: 23.4*; Tb PYK inh: -1.5%

Results for CC(=O)c1ccc2c(c1)C1C=CCC1C(c1ccc(S(=O)(=O)N3CCOCC3)cc1)N2 (configuration not stated) ?
Shiga inhibitor: -12.0; FBPA Giardia inh: -27.8%; LmPK inh: -4.9%; Sm TGR inh: 28.2µM*; CHX counter: -2.8; Tb PYK inh: -22.6%

What do the screens show for `COc1ccc(-c2nnc(-c3ccc(Br)o3)o2)cc1OC`?
Shiga inhibitor: 35.1; FBPA Giardia inh: 2.7%; LmPK inh: -3.7%; Sm TGR inh: 0.0%; CHX counter: 10.8*; Tb PYK inh: -5.4%

What do the screens show for `O=C(CSc1nnc(NC(=O)c2ccco2)s1)Nc1cccc(F)c1`?
Shiga inhibitor: 78.3*; LmPK inh: -1.5%; Sm TGR inh: 2.6%; CHX counter: 32.4*; Tb PYK inh: 3.0%

How did Cc1ccc2c(CN(C)Cc3ccc(OC(F)F)cc3)cc(=O)oc2c1C do in these assays?
Shiga inhibitor: 27.8; FBPA Giardia inh: 1.1%; LmPK inh: -0.5%; Sm TGR inh: 9.1%; CHX counter: 5.7; Tb PYK inh: -1.0%

How did CCC(C)NC(=O)c1cccc(OCc2c(C)noc2C)c1 (configuration not stated) do in these assays?
Shiga inhibitor: 1.1; FBPA Giardia inh: -3.6%; LmPK inh: 0.5%; Sm TGR inh: 16.4%; CHX counter: 1.1; Tb PYK inh: 5.8%

Results for CCN(CC)CCCN1C(=O)C(O)=C(C(=O)c2ccco2)C1c1ccc(OC(C)C)cc1 (configuration not stated) ?
Shiga inhibitor: 40.5; FBPA Giardia inh: -5.0%; LmPK inh: -6.8%; Sm TGR inh: -28.4%; CHX counter: 21.6*; Tb PYK inh: 1.7%

How did Cc1cccc(NC(=O)c2c(C)nc3ccccn23)c1 do in these assays?
Shiga inhibitor: 79.9*; FBPA Giardia inh: -5.1%; LmPK inh: -3.3%; Sm TGR inh: 0.5%; CHX counter: 28.7*; Tb PYK inh: -2.4%

How did C/C(CC(=O)Nc1cc(Cl)ccc1C)=N\NC(=O)C(=O)N1CCCC1 do in these assays?
Shiga inhibitor: 17.6; FBPA Giardia inh: -18.8%; LmPK inh: 3.5%; Sm TGR inh: 1.3%; CHX counter: 17.1*; Tb PYK inh: -3.2%

Results for CCOC(=O)c1cnc2cc(C)nn2c1C ?
Shiga inhibitor: 26.4; FBPA Giardia inh: 10.1%; LmPK inh: -1.0%; Sm TGR inh: -2.5%; CHX counter: 10.4; Tb PYK inh: -15.2%

How did COc1ccc(N(C)C(=O)c2cn(CC(C)C)c(=O)c3cc(OC)c(OC)cc23)cc1 do in these assays?
Shiga inhibitor: -6.7; FBPA Giardia inh: 7.0%; LmPK inh: 3.0%; Sm TGR inh: -1.3%; CHX counter: -3.2; Tb PYK inh: -0.5%

What do the screens show for `COC(=O)N(C)C[C@@H]1OCc2ccccc2-c2c(n(C)c3ccccc23)C(=O)N([C@H](C)CO)C[C@@H]1C`?
Tb PYK inh: -3.0%

How did CSc1nccc(N/N=C/c2ccccc2)n1 do in these assays?
Shiga inhibitor: 89.6*; FBPA Giardia inh: -0.7%; LmPK inh: -5.1%; Sm TGR inh: 0.0%; CHX counter: 59.4*; Tb PYK inh: 4.4%
